Results as given in PubChem BioAssay (NCATS).
Inconclusive results are not listed. Active and inactive are the calls of the source. Unless noted, calls come from the whole dose curve.

Tests used:
[1] = qHTS for Inhibitors of the Functional Ribonucleoprotein Complex (vRNP) of Lassa (LASV) Arenavirus: LASV Primary Screen - GLuc reporter signal (AID 1347082; calls by dose curve; tested in HEK293 reporter line; note: nearly all actives have a fitted effect of over 60% in size)
[2] = qHTS for Inhibitors of the Functional Ribonucleoprotein Complex (vRNP) of Lassa (LASV) Arenavirus: Viability assay - alamar blue signal for LASV Primary Screen (AID 1347083; calls by dose curve; tested in HEK293 reporter line; note: nearly all actives have a fitted effect of over 80% in size)
[3] = qHTS for Inhibitors of the Functional Ribonucleoprotein Complex (vRNP) of Lymphocytic Choriomeningitis Arenaviruses (LCMV): Viability assay - alamar blue signal for LCMV Primary Screen (AID 1347085; calls by dose curve; tested in HEK293 reporter line; note: nearly all actives have a fitted effect of over 80% in size)
[4] = target: Nucleoprotein (Lymphocytic choriomeningitis virus (strain Armstrong)) (UniProt P09992); test: qHTS for Inhibitors of the Functional Ribonucleoprotein Complex (vRNP) of Lymphocytic Choriomeningitis Arenaviruses (LCMV): LCMV Primary Screen - GLuc reporter signal (AID 1347086); note: nearly all actives have a fitted effect of over 70% in size
Sequence of Nucleoprotein (Lymphocytic choriomeningitis virus (strain Armstrong)) (P09992 whole entry, looked up): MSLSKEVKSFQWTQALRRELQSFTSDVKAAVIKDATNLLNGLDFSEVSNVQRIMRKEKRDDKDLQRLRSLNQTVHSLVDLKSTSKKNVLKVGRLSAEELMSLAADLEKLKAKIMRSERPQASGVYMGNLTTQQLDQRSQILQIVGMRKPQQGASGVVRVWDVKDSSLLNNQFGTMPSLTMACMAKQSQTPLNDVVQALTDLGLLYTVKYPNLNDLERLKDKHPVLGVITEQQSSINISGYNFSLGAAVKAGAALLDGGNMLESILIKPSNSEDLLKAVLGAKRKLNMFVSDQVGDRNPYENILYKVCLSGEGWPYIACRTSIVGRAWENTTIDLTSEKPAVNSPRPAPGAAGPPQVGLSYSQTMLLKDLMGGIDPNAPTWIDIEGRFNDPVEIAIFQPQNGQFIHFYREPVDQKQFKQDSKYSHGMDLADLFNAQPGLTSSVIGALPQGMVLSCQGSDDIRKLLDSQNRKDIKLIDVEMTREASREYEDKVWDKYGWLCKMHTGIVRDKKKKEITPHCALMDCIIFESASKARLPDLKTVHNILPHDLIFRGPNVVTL

Measured: Potency
Note: series mostly up to about 57 µM.

CCCCOc1ccc(C(=O)CCN2CCCCC2)cc1
inactive: all assays above

COc1ccc(CCC(C)=O)cc1
inactive: all assays above

CC(=O)OCC(=O)NCCCOc1cccc(CN2CCCCC2)c1
inactive: all assays above

NC(=O)CCCCC1CCSS1 (stereo not drawn)
inactive: all assays above

CN(C)CCN1C(=O)c2ccccc2N(C)c2ccccc21
inactive: all assays above

CC(C)(C)c1ccc(C(O)CCCN2CCC(C(O)(c3ccccc3)c3ccccc3)CC2)cc1 (stereo not drawn)
inactive: all assays above

CCCCCCCCCCCCCCCCCCOCC(O)CO (stereo not drawn)
inactive: all assays above

c1ccc(OCc2ccc(CCCN3CCOCC3)cc2)cc1
inactive: all assays above

Cc1ccc(/C(=C\CN2CCCC2)c2ccccn2)cc1
inactive: all assays above

CC[N+](CC)(CC)CCOC(=O)C(C1CCCC1)C1CCCC1
inactive: all assays above

Cc1[nH]c(=O)c(C#N)cc1-c1ccc2nccn2c1
inactive: all assays above

C[C@H]1C[C@H]2[C@@H]3CCC4=CC(=O)C=C[C@]4(C)[C@@]3(Cl)[C@@H](O)C[C@]2(C)[C@@]1(O)C(=O)CO
inactive: all assays above

C/C=C(/C(=C/C)c1ccc(OC(C)=O)cc1)c1ccc(OC(C)=O)cc1
inactive: all assays above

CN(C)CCOC(c1ccccc1)c1ccccc1
inactive: all assays above

CC1CCc2cc(F)cc3c(=O)c(C(=O)O)cn1c23 (stereo not drawn)
inactive: all assays above

Cc1cc(N)c2cc(NC(=O)Nc3ccc4nc(C)cc(N)c4c3)ccc2n1
inactive: all assays above

CCc1cccc(N(C)C(N)=Nc2cccc3ccccc23)c1
inactive: all assays above

C[C@]12CCC(=O)C=C1CC[C@@H]1[C@@H]2C(=O)C[C@@]2(C)[C@H]1CC[C@]2(O)C(=O)CO
inactive: all assays above

O=C1c2ccccc2C(=O)C1c1ccccc1
inactive: all assays above

O=C(O)CCNC(=O)c1ccccc1
inactive: all assays above

CCCCCOc1ccc(C2SC(=O)NC2=O)cc1OCC (stereo not drawn)
inactive: all assays above

CCN(CC)C(=O)Nc1ccc(OCC(O)CNC(C)(C)C)c(C(C)=O)c1 (stereo not drawn)
inactive: all assays above
